Several values for one entry are separate records, joined by “and”; a condition that tells them apart may be missing. Equal values may be shown once. Results filed as inconclusive are left out. Activity calls are given as the source filed them. Unless noted, calls follow the shape of the dose curve; as a rule, active = well fitted curve in the direction sought with a large enough effect; inconclusive = small, poorly fitted or top-dose-only effect, or another doubt; inactive = no such curve, though single readings can be large; an effect the other way counts as inactive or inconclusive.
Columns and labels:
[1] = target: Cytochrome P450 1A2 (Homo sapiens) (UniProt P05177); assay: p450-cyp1a2 (AID 410; calls by dose curve; also: potency is read from the fitted curve at half-maximal effect)
Sequence of Cytochrome P450 1A2 (Homo sapiens) (P05177 whole entry, looked up): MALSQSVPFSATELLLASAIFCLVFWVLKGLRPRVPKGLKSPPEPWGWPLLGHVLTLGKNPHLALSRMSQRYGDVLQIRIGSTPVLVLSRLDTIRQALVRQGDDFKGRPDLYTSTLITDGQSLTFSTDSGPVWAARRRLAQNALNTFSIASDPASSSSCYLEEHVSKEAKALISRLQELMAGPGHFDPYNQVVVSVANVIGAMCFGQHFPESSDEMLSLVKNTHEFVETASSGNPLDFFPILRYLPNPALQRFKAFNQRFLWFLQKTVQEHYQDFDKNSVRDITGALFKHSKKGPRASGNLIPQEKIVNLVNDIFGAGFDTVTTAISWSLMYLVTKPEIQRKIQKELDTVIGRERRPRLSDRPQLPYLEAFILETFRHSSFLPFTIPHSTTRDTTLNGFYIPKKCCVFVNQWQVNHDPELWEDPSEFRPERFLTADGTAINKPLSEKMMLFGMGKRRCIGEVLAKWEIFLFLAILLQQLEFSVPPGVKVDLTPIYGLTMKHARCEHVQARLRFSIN
How it was run: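 Human CYP1A2 (20nM) demethylated Luciferin-ME at its Km (100uM) in 100mM KPO4. After 10 min compound preincubation, NADPH regeneration ran the reaction 60 min at room temperature. Luciferin was read by luminescence, normalized to 57 uM furafylline.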

[2] = Stat Signaling Pathway (AID 446; active = well fitted curve in either direction with a large enough effect, not every such curve was filed as active;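 also: ME-180 cervical cancer cells given 40 pM IL-6 alongside compound; SIE-controlled beta-lactamase reporter measured as 460/530 nm FRET emission ratio; % is scaled to controls: 0 for no effect and ±100 for the full control effect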); details: ME-180 (cervical carcinoma) SIE beta-lactamase reporter, IL-6 stimulated, 5 h; at 7.69 µM (top of the series) unless noted
How it was run: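 IL-6/STAT signaling read in ME-180 cells via an SIE beta-lactamase reporter. Stimulus was 40 pM IL-6 (its AC50) for 5 hrs, so both activation and inhibition register.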

[3] = target: Glucocorticoid receptor (Homo sapiens) (UniProt P04150); assay: GR-EFC Redistribution (AID 451; calls by dose curve; also: potency is read from the fitted curve at half-maximal effect); details: CHO-K1 GR-EFC translocation, beta-gal luminescence, 2 h
Sequence of Glucocorticoid receptor (Homo sapiens) (P04150 whole entry, looked up, the tested form may be a part): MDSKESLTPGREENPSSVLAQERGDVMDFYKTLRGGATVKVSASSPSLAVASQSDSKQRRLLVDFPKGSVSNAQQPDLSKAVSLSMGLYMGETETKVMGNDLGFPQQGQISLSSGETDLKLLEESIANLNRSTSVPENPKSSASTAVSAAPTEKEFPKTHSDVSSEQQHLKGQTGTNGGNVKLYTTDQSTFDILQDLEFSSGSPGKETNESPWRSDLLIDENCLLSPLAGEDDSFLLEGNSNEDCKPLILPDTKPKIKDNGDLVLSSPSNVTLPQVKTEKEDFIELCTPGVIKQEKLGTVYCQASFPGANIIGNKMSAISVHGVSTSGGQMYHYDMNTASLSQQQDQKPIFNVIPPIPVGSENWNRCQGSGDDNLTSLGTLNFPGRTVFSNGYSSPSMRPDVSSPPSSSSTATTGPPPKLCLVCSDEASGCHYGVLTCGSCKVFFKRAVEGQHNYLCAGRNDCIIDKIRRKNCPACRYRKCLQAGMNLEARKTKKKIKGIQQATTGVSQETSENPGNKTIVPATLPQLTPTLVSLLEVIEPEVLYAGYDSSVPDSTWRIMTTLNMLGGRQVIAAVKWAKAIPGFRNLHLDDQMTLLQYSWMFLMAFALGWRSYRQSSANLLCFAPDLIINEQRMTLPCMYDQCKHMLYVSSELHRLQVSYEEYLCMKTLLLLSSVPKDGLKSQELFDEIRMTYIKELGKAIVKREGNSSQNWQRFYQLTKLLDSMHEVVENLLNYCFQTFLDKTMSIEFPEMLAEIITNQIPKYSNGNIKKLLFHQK
How it was run: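 CHO-K1 cells expressing nuclear EA and GR-ED fragments of b-gal; compounds titrated up to 46 uM final, 2 h at 37 C. GR nuclear translocation read as complemented b-gal luminescence after 1 h RT detection.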

[4] = target: Guanine nucleotide-binding protein G(i) subunit alpha-1 (Homo sapiens) (UniProt P63096); assay: qHTS Assay for Inhibitors of RGS12 GoLoco Motif Activity (Green Fluorophore) (AID 879);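 also: 0% = labeled peptide with Gαi1 and full inhibition = labeled peptide alone without protein; negative values mean loss of peptide binding seen as reduced polarization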
Sequence of Guanine nucleotide-binding protein G(i) subunit alpha-1 (Homo sapiens) (P63096 whole entry, looked up): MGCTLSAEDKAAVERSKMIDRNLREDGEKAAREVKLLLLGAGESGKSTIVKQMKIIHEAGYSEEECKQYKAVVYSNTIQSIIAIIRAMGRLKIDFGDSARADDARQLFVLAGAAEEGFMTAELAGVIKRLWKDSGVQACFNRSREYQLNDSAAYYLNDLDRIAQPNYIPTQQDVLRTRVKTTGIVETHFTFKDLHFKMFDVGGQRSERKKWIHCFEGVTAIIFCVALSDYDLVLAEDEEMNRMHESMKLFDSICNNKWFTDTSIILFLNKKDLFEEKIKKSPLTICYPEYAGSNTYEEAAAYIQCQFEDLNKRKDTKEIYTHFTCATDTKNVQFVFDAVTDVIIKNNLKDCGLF
How it was run: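 Fluorescence polarization assay: 50 nM Gαi1 with 10 nM FITC-labeled RGS12 GoLoco peptide in 10 mM Tris pH 7.5, 150 mM NaCl, 0.1 mM GDP, 0.05% NP40, 10 min at room temperature with compound.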

[5] = target: Pyruvate kinase (Leishmania mexicana) (UniProt Q27686); assay: qHTS Validation Assay for Inhibitors of Leishmania Mexicana Pyruvate Kinase (AID 945);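 also: 0% = DMSO only neutral control wells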
Sequence of Pyruvate kinase (Leishmania mexicana) (Q27686 2-499 E452W): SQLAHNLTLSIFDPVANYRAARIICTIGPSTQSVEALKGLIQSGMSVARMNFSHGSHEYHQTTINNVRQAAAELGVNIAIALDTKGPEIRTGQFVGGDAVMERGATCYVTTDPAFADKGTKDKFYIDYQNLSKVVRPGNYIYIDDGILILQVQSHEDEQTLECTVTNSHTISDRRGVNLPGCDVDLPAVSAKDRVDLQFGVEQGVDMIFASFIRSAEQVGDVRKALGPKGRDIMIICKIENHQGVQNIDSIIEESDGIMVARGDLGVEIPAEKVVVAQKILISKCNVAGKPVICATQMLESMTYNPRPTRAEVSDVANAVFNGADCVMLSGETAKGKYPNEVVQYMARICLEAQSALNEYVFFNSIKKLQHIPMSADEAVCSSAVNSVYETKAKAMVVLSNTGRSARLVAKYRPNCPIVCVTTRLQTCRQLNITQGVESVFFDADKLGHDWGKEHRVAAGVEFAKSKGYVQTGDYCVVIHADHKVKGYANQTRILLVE
How it was run: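 Eight-point qHTS titrations; enzyme 0.2 nM LmPYK (E451W mutant); substrates 0.5 mM PEP, 0.1 mM ADP; 7 mM MgCl2; 1 h room temperature; PKLight luminescence normalized to neutral control.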

[6] = target: Pyruvate kinase PKM (Homo sapiens) (UniProt P14618); assay: qHTS Assay for Activators of Human Muscle Pyruvate Kinase (AID 954; active = well fitted curve in the direction sought with a large enough effect, not every such curve was filed as active;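 also: 0% = uninhibited enzyme and -100% = no enzyme or full thiadiazolimine inhibition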)
Sequence of Pyruvate kinase PKM (Homo sapiens) (P14618 whole entry, looked up): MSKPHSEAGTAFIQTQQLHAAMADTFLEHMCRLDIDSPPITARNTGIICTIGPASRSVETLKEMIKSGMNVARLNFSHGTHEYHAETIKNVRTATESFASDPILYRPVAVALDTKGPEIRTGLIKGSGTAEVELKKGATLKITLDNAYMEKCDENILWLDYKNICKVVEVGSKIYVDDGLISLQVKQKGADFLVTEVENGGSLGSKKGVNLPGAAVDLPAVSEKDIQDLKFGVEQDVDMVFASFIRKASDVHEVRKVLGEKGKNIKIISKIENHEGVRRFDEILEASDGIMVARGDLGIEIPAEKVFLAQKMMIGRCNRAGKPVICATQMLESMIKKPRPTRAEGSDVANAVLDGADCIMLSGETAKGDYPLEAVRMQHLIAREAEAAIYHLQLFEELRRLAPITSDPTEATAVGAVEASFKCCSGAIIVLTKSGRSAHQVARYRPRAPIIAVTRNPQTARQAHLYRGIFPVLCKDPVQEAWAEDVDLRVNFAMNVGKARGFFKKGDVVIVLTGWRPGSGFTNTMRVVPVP
How it was run: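 Enzyme was run at intermediate activity so both inhibitors and activators could be detected. ATP formed from ADP and PEP by 0.1 nM human PKM2 during a 1 h room-temperature incubation was quantified by coupled luciferase luminescence.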

[7] = target: Alpha-galactosidase A (Homo sapiens) (UniProt P06280); assay: Counterscreen for Glucocerebrosidase Inhibitors: qHTS Assay for Human alpha-Galactosidase at pH 4.5 (AID 992); also: 0% is about no effect
Sequence of Alpha-galactosidase A (Homo sapiens) (P06280 whole entry, looked up): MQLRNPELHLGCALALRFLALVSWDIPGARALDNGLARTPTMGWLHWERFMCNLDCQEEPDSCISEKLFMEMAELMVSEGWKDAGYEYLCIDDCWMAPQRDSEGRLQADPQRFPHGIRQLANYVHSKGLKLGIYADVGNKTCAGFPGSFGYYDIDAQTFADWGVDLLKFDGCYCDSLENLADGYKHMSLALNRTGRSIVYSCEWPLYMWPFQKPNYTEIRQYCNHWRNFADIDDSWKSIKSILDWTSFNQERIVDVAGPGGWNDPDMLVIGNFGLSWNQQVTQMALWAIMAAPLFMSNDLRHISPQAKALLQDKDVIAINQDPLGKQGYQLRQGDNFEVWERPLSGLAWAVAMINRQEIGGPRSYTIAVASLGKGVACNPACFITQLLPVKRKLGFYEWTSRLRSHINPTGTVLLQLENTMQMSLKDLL
How it was run: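 Read-out is 4-methylumbelliferone fluorescence (365 nm excitation, 440 nm emission) after a pH 10 NaOH/glycine stop. Reactions held 2 nM enzyme and 80 uM substrate at pH 4.5 for 20 min at room temperature.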

[8] = qHTS for differential inhibitors of proliferation of Plasmodium falciparum line 7G8 (AID 1815);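 also: parasite growth measured after three days of incubation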; also: potency is read from the fitted curve at half-maximal effect
[9] = qHTS for differential inhibitors of proliferation of Plasmodium falciparum line GB4 (AID 1816); details: Potency: Plasmodium falciparum GB4 proliferation inhibition;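 also: parasite growth measured after 72 h incubation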; also: potency is read from the fitted curve at half-maximal effect
[10] = qHTS for differential inhibitors of proliferation of Plasmodium falciparum line D10 (AID 1877);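 also: parasites grown with compound for 72 h before DNA staining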; also: potency is read from the fitted curve at half-maximal effect
[11] = qHTS for differential inhibitors of proliferation of Plasmodium falciparum line W2 (AID 1883); details: Potency: Plasmodium falciparum W2 proliferation inhibition;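 also: parasites grown with compound for 72 h before lysis and staining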; also: potency is read from the fitted curve at half-maximal effect
[12] = qHTS for differential inhibitors of proliferation of Plasmodium falciparum line HB3 (AID 1886); details: Potency: Plasmodium falciparum HB3 proliferation inhibition;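 also: parasites grown with compound for 72 h before SYBR Green readout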; also: potency is read from the fitted curve at half-maximal effect
[13] = target: RecQ-like DNA helicase BLM (Homo sapiens) (UniProt P54132); assay: qHTS Validation Assay for Inhibitors of Bloom's syndrome helicase (BLM) (AID 2364);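 also: plate controls were DMSO vehicle for no effect and enzyme-free control for full effect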
Sequence of RecQ-like DNA helicase BLM (Homo sapiens) (P54132 whole entry, looked up): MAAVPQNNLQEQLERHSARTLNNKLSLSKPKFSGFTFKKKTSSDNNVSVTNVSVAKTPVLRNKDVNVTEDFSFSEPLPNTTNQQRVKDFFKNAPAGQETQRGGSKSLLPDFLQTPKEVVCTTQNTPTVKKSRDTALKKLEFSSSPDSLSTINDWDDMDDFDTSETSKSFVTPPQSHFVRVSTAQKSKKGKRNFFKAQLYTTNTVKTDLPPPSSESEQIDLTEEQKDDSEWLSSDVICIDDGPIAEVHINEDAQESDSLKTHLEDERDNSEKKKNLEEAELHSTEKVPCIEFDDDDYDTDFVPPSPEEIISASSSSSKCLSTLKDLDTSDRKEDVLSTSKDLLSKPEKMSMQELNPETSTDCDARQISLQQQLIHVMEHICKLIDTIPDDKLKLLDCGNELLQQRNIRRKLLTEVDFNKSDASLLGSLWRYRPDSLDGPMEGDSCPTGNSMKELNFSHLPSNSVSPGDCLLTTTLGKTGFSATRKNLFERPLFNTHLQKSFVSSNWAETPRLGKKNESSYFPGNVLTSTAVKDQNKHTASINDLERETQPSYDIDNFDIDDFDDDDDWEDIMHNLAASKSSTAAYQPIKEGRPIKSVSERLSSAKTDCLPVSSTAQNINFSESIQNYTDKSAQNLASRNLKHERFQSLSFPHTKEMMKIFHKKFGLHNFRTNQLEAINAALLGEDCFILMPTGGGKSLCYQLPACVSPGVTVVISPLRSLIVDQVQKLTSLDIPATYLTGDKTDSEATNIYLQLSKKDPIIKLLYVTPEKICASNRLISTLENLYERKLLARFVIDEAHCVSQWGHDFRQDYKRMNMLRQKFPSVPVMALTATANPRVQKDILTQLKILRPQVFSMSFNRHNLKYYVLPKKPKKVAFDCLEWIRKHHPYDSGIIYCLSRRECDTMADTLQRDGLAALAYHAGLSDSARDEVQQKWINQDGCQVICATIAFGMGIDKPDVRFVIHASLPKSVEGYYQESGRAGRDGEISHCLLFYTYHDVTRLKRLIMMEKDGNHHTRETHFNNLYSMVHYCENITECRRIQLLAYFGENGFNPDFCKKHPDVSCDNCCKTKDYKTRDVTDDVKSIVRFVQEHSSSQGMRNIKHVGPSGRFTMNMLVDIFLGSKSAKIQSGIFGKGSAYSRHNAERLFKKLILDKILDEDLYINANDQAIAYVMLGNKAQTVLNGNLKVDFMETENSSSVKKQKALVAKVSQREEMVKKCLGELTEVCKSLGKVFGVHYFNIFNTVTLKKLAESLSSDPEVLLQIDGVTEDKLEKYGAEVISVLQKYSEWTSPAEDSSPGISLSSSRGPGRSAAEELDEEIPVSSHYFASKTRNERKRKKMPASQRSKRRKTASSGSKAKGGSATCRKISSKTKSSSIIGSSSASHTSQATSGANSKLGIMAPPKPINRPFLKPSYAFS
How it was run: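 50 nM BLM preincubated 15 min at room temperature with compound in pH 8.0 Tris buffer containing 2.5 ug/ml poly(dI-dC); started with 200 nM TAMRA/BHQ-2 forked duplex and 2 mM ATP (final). Unwinding read as TAMRA fluorescence increase, two reads 2 h apart.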

[14] = Primary qHTS for inhibitors of nuclear receptor binding SET domain protein 2 (NSD2) in an isogenic RCH-ACV NSD2 p.E1099K mutant (9B) (AID 1645876); also: potency is read from the fitted curve at half-maximal effect; nearly all actives have a fitted effect of over 70% in size
[15] = Primary qHTS for inhibitors of nuclear receptor binding SET domain protein 2 (NSD2) in an RCH-ACV wild type WT cells (2C) (AID 1645877); also: potency is read from the fitted curve at half-maximal effect; nearly all actives have a fitted effect of over 70% in size
[16] = target: Glutathione peroxidase 1 (Homo sapiens) (UniProt P07203); assay: Primary qHTS Assay for Inhibitors of Recombinant Selenoprotein Glutathione Peroxidase 1 (GPX1) (AID 1845191); also: nearly all actives have a fitted effect of over 65% in size; as to activity, negative = inhibition: % is scaled to controls: 0 for no effect and ±100 for the full control effect
Sequence of Glutathione peroxidase 1 (Homo sapiens) (P07203 whole entry, looked up): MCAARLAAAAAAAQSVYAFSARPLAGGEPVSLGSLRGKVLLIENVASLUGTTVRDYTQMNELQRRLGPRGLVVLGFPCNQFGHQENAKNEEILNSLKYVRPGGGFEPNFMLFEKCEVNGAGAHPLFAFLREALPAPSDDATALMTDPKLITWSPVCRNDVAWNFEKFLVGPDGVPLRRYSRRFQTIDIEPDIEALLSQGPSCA
How it was run: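 GR-coupled assay: compounds preincubated 30 min at room temperature with GPX1, then reaction started with CHP; final 10 nM GPX1, 1 mM GSH, 0.5 mM CHP, 0.5 mM NADPH, 100 nM GR, 0.01% BSA, pH 7.5 Tris buffer. NADPH fluorescence (340/450 nm) read at 0 and 15 min.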

[17] = target: Phospholipid hydroperoxide glutathione peroxidase GPX4 (Homo sapiens) (UniProt P36969); assay: Primary qHTS Assay for Inhibitors of Recombinant Selenoprotein Glutathione Peroxidase 4 (GPX4) (AID 1845192); details: outcome: dose series up to 50 µM unless noted; also: % is scaled to controls: 0 for no effect and ±100 for the full control effect; nearly all actives have a fitted effect of over 65% in size
Sequence of Phospholipid hydroperoxide glutathione peroxidase GPX4 (Homo sapiens) (P36969 whole entry, looked up): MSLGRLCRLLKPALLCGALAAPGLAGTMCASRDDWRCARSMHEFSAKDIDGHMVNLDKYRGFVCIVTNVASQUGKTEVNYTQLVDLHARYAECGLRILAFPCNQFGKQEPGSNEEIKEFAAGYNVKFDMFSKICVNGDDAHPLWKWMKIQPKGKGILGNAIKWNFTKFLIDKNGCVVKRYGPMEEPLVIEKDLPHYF
How it was run: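 GR-coupled assay: recombinant GPX4 preincubated 30 min with compound at room temperature; final 200 nM GPX4, 1 mM GSH, 0.5 mM cumene hydroperoxide, 0.5 mM NADPH, 100 nM GR, 0.01% BSA, pH 7.5 Tris. NADPH fluorescence (340/450 nm) read at 0 and 15 min.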

[18] = Validation screen for small molecules that induce DNA re-replication in SW480 colon adenocarcinoma cells (AID 504364); also: 0% is about no effect
How it was run: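 SW480 cells seeded at 250 per well were exposed to compound or DMSO for 48 hr at 37 C, 5% CO2, then stained with Hoechst for 40 min. DNA content per nucleus was imaged (405 nm ex, 500-530 nm em).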

[19] = qHTS profiling for inhibitors of Plasmodium falciparum proliferation (AID 504749);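 also: 0% = DMSO vehicle and full inhibition = artemisinin control; nearly all actives have a fitted effect of over 60% in size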; details: P. falciparum in erythrocytes, SYBR Green DNA, 72 h, at 28.7 µM (top of the series)
How it was run: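 Readout was DNA-dye fluorescence from lysed cultures, ex 485/em 535 nm. Parasitized red cells had grown 72 h with compound; data scaled between 0.29 uM artemisinin and DMSO wells and corrected using vehicle-only plates.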

NCCNC(=O)c1ccc(Cl)cc1
active: Potency [1] 12.6 µM and 10 µM
inactive: activity, negative = inhibition [2] -2.11% [at 38 µM] | Potency [3] > 46 µM | outcome [4] | Potency [5] | outcome [6] | outcome [7] | Potency [8] | Potency [9] | Potency [10] | Potency [11] | Potency [12]

N=C1Sc2ccccc2C2=NCCCN12
active: Potency [1] 10 µM
inactive: activity, negative = inhibition [2] -18.9% [at 38 µM] | Potency [3] > 46 µM | outcome [4] | Potency [5] | outcome [6] | outcome [7] | Potency [10] | Potency [13]

Nc1nc(SCc2ccc([N+](=O)[O-])cc2)c2ncn([C@@H]3O[C@H](CO)[C@H](O)[C@H]3O)c2n1
inactive: Potency [10]

CCN(CC)CCNC(=O)c1c(C)[nH]c(/C=C2/C(=O)Nc3ccc(-c4csc(-c5ccccc5)n4)cc32)c1C
inactive: Potency [16] | Potency [17]
active: Potency [14] 7.42 µM | Potency [15] 5.9 µM

COc1nnc2ccc(N3CCC(c4ccc(OCCN5CCN(C)C(=O)[C@H]5C)cc4)CC3)nn12
active: Potency [14] 0.0661 µM | Potency [15] 0.0525 µM

CN1C(=O)CCC1c1cccnc1 (centres undefined)
inactive: Potency [8] | Potency [9] | Potency [10] | Potency [12] | Potency [13] | outcome [18] | activity, negative = inhibition ([19]; parasite line A) 0.771% | activity, negative = inhibition ([19]; parasite line B) 4.61%

Cc1ccccc1N1CCN(S(=O)(=O)C[C@]23CCC(CC2NC(=O)[C@@H](N)CCS(C)(=O)=O)C3(C)C)CC1 (some centres undefined)
inactive: Potency [12] | Potency [16]
active: Potency [11] 12.6 µM

CCCc1cc(C(=O)N[C@H](Cc2ccc(-c3cccc(OC(F)(F)F)c3)nc2)C(=O)N[C@@H]2CCNC2)sc1C
active: Potency [14] 6.61 µM | Potency [15] 5.9 µM
inactive: Potency [16]

C=CCN(/C=C1\C(=O)O[C@@H](COC)[C@]2(C)C1=C(O)C(=O)C1=C2[C@@H](OC(C)=O)C[C@]2(C)C(=O)CC[C@H]12)CC=C
active: Potency [14] 10.5 µM | Potency [15] 8.33 µM
inactive: Potency [16] | Potency [17]

Cc1cn([C@H]2C[C@@H](N=[N+]=[N-])[C@@H](CO)O2)c(=O)[nH]c1=O
inactive: Potency [8] | Potency [9] | Potency [10] | Potency [11] | Potency [12]

CC(C)C1NC(=O)[C@H](CCCCN)NC(=O)[C@@H](Cc2c[nH]c3ccccc23)NC(=O)[C@H](Cc2ccc(O)cc2)NC(=O)[C@H](C)N(C)C(=O)[C@H](Cc2ccccc2)NC1=O (some centres undefined)
inactive: Potency [8] | Potency [9] | Potency [10] | Potency [12] | Potency [13]

O=C(Cc1ccc(Cl)c(Cl)c1)OCCN1CCCC1
inactive: activity, negative = inhibition [2] 15.9% [at 38 µM] | Potency [3] > 46 µM | outcome [4] | Potency [5] | outcome [6] | outcome [7] | Potency [8] | Potency [9] | Potency [10] | Potency [11] | Potency [12]
active: Potency [1] 12.6 µM

OC[C@H]1O[C@@H](n2cnc3c(NCCc4ccccc4)ncnc32)[C@H](O)[C@H]1O
inactive: outcome [4] | Potency [5] | outcome [6] | outcome [7] | Potency [8] | Potency [9] | Potency [10] | Potency [12] | Potency [13]

C[C@@H](Oc1cc(C(=O)Nc2ccc(C(=O)N3CCN(C)CC3)cc2)nnc1N)c1c(Cl)ccc(F)c1Cl
active: Potency [14] 2.63 µM | Potency [15] 1.48 µM
inactive: Potency [16] | Potency [17]

COc1cc2c(cc1OC)C(c1ccccc1)CN(C)CC2 (centres undefined)
active: Potency [11] 7.94 µM
inactive: Potency [13] | activity, negative = inhibition ([19]; parasite line A) -10.7% | activity, negative = inhibition ([19]; parasite line B) -13.2%

CC(O)[C@@H](O)[C@H]1CNc2nc(N)[nH]c(=O)c2N1 (some centres undefined)
inactive: Potency [8] | Potency [9] | Potency [10] | Potency [11] | Potency [12] | outcome [18]

CN1C2CCC1CC(NC(=O)c1nn(C)c3ccccc13)C2 (centres undefined)
inactive: Potency [9] | Potency [10] | Potency [12] | Potency [13]

CC(C)(C)[C@]1(O)CCN2CC3c4ccccc4CCc4cccc(c43)[C@@H]2C1 (some centres undefined)
active: Potency [8] 5.62 µM and 5.01 µM | Potency [9] 6.31 µM and 5.01 µM | Potency [10] 12.6 µM and 11.2 µM | Potency [11] 2.82 µM and 2.24 µM | Potency [12] 12.6 µM and 6.31 µM
inactive: outcome [18]

CSc1nc(N)c2ncn([C@@H]3O[C@H](COP(=O)(O)OP(=O)(O)O)[C@H](O)[C@H]3O)c2n1
inactive: Potency [8] | Potency [9] | Potency [10] | Potency [11] | Potency [12]

CC(C)CN(C)c1nc(N)c(C(=O)N=C(N)N)nc1Cl
active: Potency [1] 0.794 µM | Potency [8] 11.2 µM | Potency [9] 11.2 µM | Potency [10] 7.08 µM | Potency [11] 2.82 µM | Potency [12] 8.91 µM
inactive: activity, negative = inhibition [2] -2.92% [at 38 µM] | Potency [3] > 46 µM | outcome [4] | Potency [5] | outcome [6] | outcome [7] | Potency [13]
